In PubChem BioAssay (NCATS):
Results filed as inconclusive are left out. The source made the active and inactive calls. Calls come from the whole dose curve; as a rule, active = well fitted curve in either direction with a large enough effect (not every such curve was filed as active); inconclusive = small, poorly fitted or top-dose-only effect, or another doubt; inactive = flat fitted curve, though single readings scatter.

Assay: Stat Signaling Pathway (AID 446);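 note: SIE-controlled beta-lactamase reporter measured as 460/530 nm FRET emission ratio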
Conditions: ME-180 (cervical carcinoma) SIE beta-lactamase reporter, IL-6 stimulated, 5 h; at 17.2 µM (top of the series) unless noted
Outline: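 Compound effects on IL-6-induced STAT reporter activity were measured in ME-180 cells. After overnight culture, cells were co-treated with 40 pM IL-6 for 5 hrs before beta-lactamase substrate loading at room temperature.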
% is set by controls: 0 for no effect and ±100 for the full control effect.

activity, negative = inhibition, inactive:
Cc1nn(CC(N)=O)c(=O)c2ccccc12 9.04%
COc1ccc(OC)c(C2C(C#N)=C(N)Oc3cc(C)[nH]c(=O)c32)c1 (stereo not given) 3.99%
Cc1ccc2[nH]c(CCN(C)C)c(CC#N)c2c1 5.44%
COc1cc(C2CC(C(F)(F)F)n3ncc(C(=O)O)c3N2)cc(OC)c1OC (stereo not given) 7.46%
CC(=N\O)/C(CN(C)C)=N/O 12%
Cc1cc(=O)oc2cc(OCCSCCN3CCOCC3)ccc12 -0.537%
CCCOc1cccc(C2C(C(=O)c3ccc(C)o3)=C(O)C(=O)N2CCCN(C)C)c1 (stereo not given) 5.19%
CSC(=Nc1ccccc1)C1=C(O)COC1=O -5.43%
Cn1c(NCc2cccnc2)nc2c1c(=O)n(Cc1ccccc1F)c(=O)n2C -20.6%
CCCOc1cccc(C2/C(=C(/O)c3ccccc3)C(=O)C(=O)N2CCN(C)C)c1 (stereo not given) 0.936%
COc1ccccc1N(O)C1CC(=O)N(c2ccc(Br)cc2)C1=O (stereo not given) -0.749%
N/C(CCN1CCOCC1)=N/O -0.113%
O=C1C(=O)N(CCCn2ccnc2)C(c2ccccn2)/C1=C(/O)c1ccccc1 (stereo not given) -2.92%
C=CCn1c(SCC(=O)c2ccccc2)nnc1-c1ccc2c(c1)OCO2 -9.25%
Cc1ccc(S(=O)(=O)NC(=O)NCc2ccc3c(c2)OCO3)cc1 0.559%
CSc1nc(N)nc(SCC(=O)CC(=O)OC(C)C)c1C#N -1.28%
CN(C)C(CN1C(=O)C2CC=CCC2C1=O)c1cn(C)c2ccccc12 (stereo not given) -3.79%
COC(=O)CN1C2(C#N)CCCCC2CC2CCCCC21C#N (stereo not given) 13%
Cc1ccc(-n2ncc3c(N4CCCC4)ncnc32)c(C)c1 -1.13%
COC(=O)CSc1nnc2n(-c3ccc(OC)cc3)c(=O)c3c4c(sc3n12)CCCCC4 5.65%
COC(=O)c1ccc(C2/C(=C(\O)c3cccc(OC)c3)C(=O)C(=O)N2CCCN(C)C)cc1 (stereo not given) 5.36%
CC12CCC(C(=O)NCCCN3CCOCC3)(OC1=O)C2(C)C (stereo not given) 3.88%
CCN(CC)CCCN1C(=O)C(=O)/C(=C(/O)c2ccc(OC)cc2)C1c1ccco1 (stereo not given) 10.8%
CC(=O)Nc1ccc(OC(=O)CC2SC(=O)NC2=O)cc1 (stereo not given) 5.85%
CC1=C(c2ccc(Cl)cc2)[N+](=O)C(C)(C)N1[O-] -0.945%
CCCCOC(=O)c1[nH]c(C)c(C(=O)OC)c1C -9.04%
O=C(O)CC(C(=O)N(c1ccccc1)c1ccccc1)N1CCOCC1 (stereo not given) 8.75%
COc1cccc(NC(=O)CSC2=C(C#N)C(c3ccco3)C3=C(CCCC3=O)N2)c1 (stereo not given) -7.07%
O=C(NC1(C(F)(F)F)C(=O)Nc2c1c(=O)[nH]c(=O)n2-c1ccccc1)c1cccnc1 (stereo not given) 3.92%
COC(=O)CSCC(=O)Nc1cc2c(cc1C(C)=O)OCO2 9.85%
CCOC(=O)Oc1ccc2c(c1)C(C)=CC(C)(C)N2C(=O)OCC 4.48%
N#Cc1c(NCCN)nc(NCc2ccccc2)c2c1CCN(Cc1ccccc1)C2 -5.14%
Cc1cc(=O)oc2ccc(OCC(=O)N3CCc4ccccc43)cc12 11.2%
N/C(=N\S(=O)(=O)c1ccc(Cl)s1)c1ccccc1 -9.11%
CCOC(=O)Cn1c(SC)nc2sc3c(c2c1=O)CC(C)(C)OC3 -3.19%
O=C(C1=C(O)C(=O)N(c2ncccn2)C1c1cccc(Cl)c1)c1ccco1 (stereo not given) -6.45%
Cc1ccc(N(CC(O)CN2CCCC2)S(=O)(=O)c2ccc(C)cc2)cc1 (stereo not given) 11.3%
CC(C)Cc1[nH]c(=O)c(C#N)c2c1CCCC2 8.54%
COCCCn1c2nc3ccccc3nc2c2c(=O)n(CC3CCCO3)cnc21 (stereo not given) -0.209%
CCn1cc(/C=N/O)c(C)n1 14%
